AC50 data for two molecules are collected here from paper PMC6792352, “Limited Chemical Structural Diversity Found to Modulate Thyroid Hormone Receptor in the Tox21 Chemical Library” (Environmental Health Perspectives, 2019).

For the assay, the system named is thyroid hormone receptor (endogenous TRα and TRβ). Details: species or system GH3-TRE-Luc (rat pituitary); GH3-TRE-Luc luciferase reporter transactivation, agonist mode, qHTS; RXR ligands can also activate indirectly.

Where two headings read alike, the source gives them in different places. Over roughly 7,300 compounds, “AC50” has its median near 90,000 nM; the lowest 2% begin near 20,000 nM. The list shows a part of the results.

Turning to `O=C(O)Cc1cc(I)c(Oc2ccc(O)c(I)c2)c(I)c1` [Tiratricol], the AC50 (read-out: TR_LUC_GH3_Agonist_AC50, agonist mode, primary qHTS, 24 h) was 0.000154 µM.

With `Cc1ccc(O)cc1` [Cresol], the AC50 (read-out: TR_LUC_GH3_Agonist_AC50, agonist mode, primary qHTS, 24 h, TR_LUC_GH3_Agonist_AC50 (uM)) amounted to 25 µM.
